Test results from PubChem BioAssay (NCATS).
Results filed as inconclusive are left out. A call without a number means that no potency is given here. Calls of active or inactive are those of the source. Calls come from the whole dose curve; as a rule, active = well fitted cell-killing curve with a large enough effect; inconclusive = small, poorly fitted or top-dose-only effect, or effect the other way; inactive = no such curve, though single readings can be large or run the other way.

Experiment: Quantitative High-Throughput drug screen in 47 multiple myeloma cell lines against the NCATS MIPE library collection: KMS26_JCRB cell viability assay (AID 1918975); note: nearly all actives have a fitted effect of over 45% in size
Settings: KMS26 myeloma cells viability, CellTiter-Glo ATP, 48 h; series mostly up to 45.8 µM
Description: PI: Beverly A. Mock Ph.D.
Laboratory of Cancer Biology and Genetics,
Center for Cancer Research, National Cancer Institute,
National Institute of Health, Bethesda, Maryland
Drug resistance and disease progression are common in multiple myeloma (MM) patients, underscoring the need for new therapeutic combinations. […] We hypothesized that effective combinations would reduce MYC expression and enhance p16 activity. […] These preclinical data identify potentially useful drug combinations for evaluation in drug-resistant MM and reveal potential mechanisms of combined drug sensitivity.
Described herein is the primary MIPE qHTS used to cherrypick compounds. Validated compounds were then further tested for potential synergistic activiy.
[1] Peat TJ, Gaikwad SM, Dubois W, Gyabaah-Kessie N, Zhang S, Gorjifard S, Phyo Z, Andres M, Hughitt VK, Simpson RM, Miller MA, Girvin AT, Taylor A, Williams D, D'Antonio N, Zhang Y, Rajagopalan A, Flietner E, Wilson K, Zhang X, Shinn P, Klumpp-Thomas C, McKnight C, Itkin Z, Chen L, Kazandijian D, Zhang J, Michalowski AM, Simmons JK, Keats J, Thomas CJ, Mock BA. Drug combinations identified by high-throughput screening promote cell cycle transition and upregulate Smad pathways in myeloma. Cancer Lett. 2023 Aug 1;568:216284. doi: 10.1016/j.canlet.2023.216284. Epub 2023 Jun 24. PMID: 37356470; PMCID: PMC10408729.
SEQUENCE No. (e.g., 1, 2, 3, etc.); […] (e.g., Cells, Incubation, Reagent, etc.); VALUE and DESCRIPTION.
1; Cells; 5 uL; white, solid bottom 1536-well Greiner assay plate.
2; Compounds; 23 nL; Kalypsis pin tool (Wako USA) equipped with a 1536-well pin head to transfer to the assay plates.
3; Incubation; 48 hours; 37C incubation.
4; Reagent;5uL; CellTiter Glo (Promega).
5; Detector; 425V; Luminescence; Viewlux PerkinElmer.
NOTES (numbers refer to Sequence numbers above)
1. The cell-based screening methods employed in this study were like those previously published. Briefly, the corresponding myeloma cell lines were screened in 1,536-well plates with 500 cells, 5-uL per well for inhibition of cell viability (assessed by measuring ATP levels with CellTiterGlo).
2. NCATS MIPE 4.0 library of approved and investigational drugs were added using the Kalypsis pin tool. Wells treated with DMSO only for 100% viability and media only wells for 0% viability were used as controls.
3. The assay plates were covered and incubated for 48 hours in a 37C, 5% CO2 incubator with controlled humidity.
4. After 48 hours, CellTilter-GloTM luminescent substrate mix (Promega) reagent was added to the assay plate and plates we incubated for 5 min at room temperature.
5. Signal was measured as median relative luminescence units on a ViewLux (PerkinElmer) multiplate reader.
[1] Heske CM, Davis MI, Baumgart JT, Wilson K, Gormally MV, Chen L, Zhang X, Ceribelli M, Duveau DY, Guha R, Ferrer M, Arnaldez FI, Ji J, Tran HL, Zhang Y, Mendoza A, Helman LJ, Thomas CJ. Matrix Screen Identifies Synergistic Combination of PARP Inhibitors and Nicotinamide Phosphoribosyltransferase (NAMPT) Inhibitors in Ewing Sarcoma. Clin Cancer Res. 2017 Dec 1;23(23):7301-7311. doi: 10.1158/1078-0432.CCR-17-1121. Epub 2017 Sep 12. PMID: 28899971; PMCID: PMC6636827.
Potency is the fitted concentration of half-maximal effect.

SMILES | Potency
C[C@]12C=CC(=O)C=C1CC[C@@H]1[C@@H]2C(=O)C[C@@]2(C)[C@H]1CC[C@]2(O)C(=O)CO | inactive
Cn1c(=O)c2c(ncn2CC(O)CO)n(C)c1=O (stereo not given) | inactive
Cc1cccc(N(C)C(=S)Oc2ccc3ccccc3c2)c1 | inactive
CCOC(=O)[C@H](CCc1ccccc1)N[C@H]1CS[C@H](c2cccs2)CN(CC(=O)O)C1=O | 18.7 µM (active)
COc1cnc(NS(=O)(=O)c2ccc(N)cc2)nc1 | inactive
Nc1ccc(S(=O)(=O)Nc2ccccn2)cc1 | inactive
COc1nc(N)nc2c1ncn2[C@@H]1O[C@H](CO)[C@@H](O)[C@@H]1O | inactive
CCN[C@H]1C[C@H](C)S(=O)(=O)c2sc(S(N)(=O)=O)cc21 | inactive
CCN(CC)CCn1c(=O)c(Cc2ccc(OC)cc2)nc2ccccc21 | inactive
COc1ccc2cc3[n+](cc2c1OC)CCc1cc2c(cc1-3)OCO2 | 5.9 µM (active)
C[C@@H](CN1CC(=O)NC(=O)C1)N1CC(=O)NC(=O)C1 | inactive
Nc1nc(N)c2nc(CNc3ccc(C(=O)NC(CCC(=O)O)C(=O)O)cc3)cnc2n1 (stereo not given) | 0.0264 µM (active)
CC1=CC(=O)c2ccccc2C1=O | 10.5 µM (active)
CNCC[C@H](Oc1cccc2ccccc12)c1cccs1 | 7.43 µM (active)
O=P(O)(O)C(O)(Cc1cccnc1)P(=O)(O)O | 0.0017 µM (active)
COc1cccc(N(C)C(=S)Oc2ccc3c(c2)CCCC3)n1 | inactive
CO[C@@H]1[C@@H](OC(N)=O)[C@@H](O)[C@H](Oc2ccc3c(O)c(NC(=O)c4ccc(O)c(CC=C(C)C)c4)c(=O)oc3c2C)OC1(C)C | 9.35 µM (active)
CNS(=O)(=O)Cc1ccc2[nH]cc(CCN(C)C)c2c1 | inactive
O=NN(CCCl)C(=O)NC1CCCCC1 | inactive
CC1=NN(c2ccccc2)C(=O)C1 | inactive

SMILES | Potency
C[C@@H](NCCCc1cccc(C(F)(F)F)c1)c1cccc2ccccc12 | inactive
CS(=O)(=O)c1ccc([C@@H](O)[C@@H](CO)NC(=O)C(Cl)Cl)cc1 | inactive
CCCOc1ccc(C(=O)OCCN(CC)CC)cc1N | inactive
COc1cc2ncnc(Nc3cccc(Cl)c3)c2cc1OC | 23.5 µM (active)
CCn1cc(C(=O)O)c(=O)c2cc(F)c(N3CCN(C)CC3)cc21 | inactive
COc1ncnc(NS(=O)(=O)c2ccc(N)cc2)c1OC | inactive
COc1ccc(-c2ccc3cc(C(=O)O)ccc3c2)cc1C12CC3CC(CC(C3)C1)C2 | inactive
CCN1CCCC1CNC(=O)c1cc(S(N)(=O)=O)ccc1OC (stereo not given) | inactive
Cc1ccnc2c1NC(=O)c1cccnc1N2C1CC1 | inactive
CCc1c2c(nc3ccc(OC(=O)N4CCC(N5CCCCC5)CC4)cc13)-c1cc3c(c(=O)n1C2)COC(=O)[C@]3(O)CC | 0.166 µM (active)
C1CCC(C(CC2CCCCN2)C2CCCCC2)CC1 (stereo not given) | 16.6 µM (active)
CC(C)(C)NC(=O)[C@H]1CC[C@H]2[C@@H]3CC[C@H]4NC(=O)C=C[C@]4(C)[C@H]3CC[C@]12C | 2.96 µM (active)
S=P(N1CC1)(N1CC1)N1CC1 | inactive
CCOC(=O)c1ccc(C#Cc2ccc3c(c2)C(C)(C)CCS3)nc1 | inactive
O=C(NCC1CN(c2ccc(N3CCOCC3=O)cc2)C(=O)O1)c1ccc(Cl)s1 (stereo not given) | inactive
COc1cc(NCc2ccc3nc(N)nc(N)c3c2C)cc(OC)c1OC | 5.9 µM (active)
C[C@@H]1C[C@H]2[C@@H]3CCC4=CC(=O)C=C[C@]4(C)[C@@]3(Cl)[C@@H](O)C[C@]2(C)[C@@]1(OC(=O)c1ccco1)C(=O)CCl | 14.8 µM (active)
OC(Cn1cncn1)(Cn1cncn1)c1ccc(F)cc1F | inactive
CC(=O)Oc1ccccc1C(=O)Nc1ncc([N+](=O)[O-])s1 | 15.2 µM (active)
CCCCOc1ccc(CC(=O)NO)cc1 | 10.5 µM (active)
